Data from PubChem BioAssay (NCI).
This is part of a sample that, as a whole, favours compounds with a hit. Of some 83,000 tested, about 20% had one in any assay.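 Results are percent growth after 48 hours of single-concentration exposure. 100 means growth as in untreated cells, lower positive values show inhibition; negative values down to -100 show cell death.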 Active and inactive are the calls of the source. The calls were made as follows: active = growth percent below 10; inactive = the rest.

The compounds below were run on A549/ATCC NSCLC (assay: NCI-60 one-dose screen, 48 h (100 = growth as untreated, 0 = no growth, -100 = all killed)). Conditions: 10 µM unless noted.

| Structure (SMILES) | growth |
| --- | --- |
| O=NN(Cc1cccnc1)C(=O)NC1CCCCC1 | 93.9% (inactive) |
| FC(F)(F)c1cccc(CNC2CCN(CCc3ccccc3)CC2)c1 | 77.5% (inactive) |
| COc1ccc(CCN2C(=O)/C(=C/c3ccc(C4Oc5ccccc5C5CC(c6cccc(OC)c6)=NN54)cc3)SC2=S)cc1 (stereo not drawn) | 103% (inactive) |
| COc1cc(-c2c3c(cn2S(=O)(=O)c2ccccc2)-c2nc(N)sc2CC3)cc(OC)c1OC | 30.7% (inactive) |
| CCC1=C[C@@H]2CN(C1)Cc1c([nH]c3ccccc13)[C@@](C(=O)OC)(c1cc3c(cc1OC)N(C)[C@H]1[C@@](O)(C(=O)OC)[C@H](OC(C)=O)[C@]4(CC)[C@@H]5C[C@@H]5CN5CC[C@]31[C@@H]54)C2 | 13.9% (inactive) |
| O=C(O)CCCN1C(=O)C2C3CCC(C3)C2C1=O (stereo not drawn) | 104% (inactive) |
| CCOC(=O)CSc1c(-c2ccccc2)c2cc(Cl)ccc2[nH]c1=O | 102% (inactive) |
| COc1ccc(C2C3=C(COC3=O)N(CCO)c3cc4c(cc32)CCC4)cc1 (stereo not drawn) | 46.6% (inactive) |
| Cc1c(C(=O)OCCO)cc(-c2ccc(Cl)cc2)n1-c1ccc(Cl)cc1Cl | 47.6% (inactive) |
| NC1C(N)C(N)C1N (stereo not drawn) | 99.8% (inactive) |
| Oc1[nH]c2ccccc2c1N=Nc1nnc2n1N=C(c1ccccc1)CS2 | 69.1% (inactive) |
| O=NN(C(=O)NC1CCC(C(=O)O)CC1)C1CCC(C(=O)O)CC1 (stereo not drawn) | 106% (inactive) |
| Nc1ccc(-c2nn3c(CCC(=O)c4nc5ncccc5[nH]4)nnc3s2)c(O)c1 | 89.6% (inactive) |
| CCOc1ccc2c(c1)CN(Cc1ccc(Cl)cc1)CO2 | 18.7% (inactive) |
| CCN(CC)CCCNc1ccnc2cc3ccccc3cc12 | 46.6% (inactive) |
| Cc1ccc2cccc(Oc3ccc(Nc4ncnc5onc(-c6ccccc6)c45)cc3)c2n1 | 80.6% (inactive) |
| CCCc1c(C)c2sc(=O)[nH]c2[nH]c1=O | 103% (inactive) |
| CC(C)[C@H](NC(=O)Cn1cc(C(=O)O)nn1)C(=O)O | 97% (inactive) |
| CC1CCCCN1CCCNC(=O)c1ccc2c(c1)sc1nc(-c3ccc(F)cc3)cn12 (stereo not drawn) | 108% (inactive) |
| CN(C)c1ccc(/C=C/c2ccnc3c(O)cccc23)cc1 | 3.5% (active) |

| Structure (SMILES) | growth |
| --- | --- |
| NC(=O)CSc1nc(-c2ccc(F)cc2)cc(-c2ccco2)n1 | 104% (inactive) |
| Clc1ccc(COc2ccc(Nc3ncnc4onc(-c5ccccc5)c34)cc2)cc1 | 82.8% (inactive) |
| O=S1(=O)N(Cc2ccccc2)[C@@H](Cc2ccccc2)C2O[C@H]2[C@H](Cc2ccccc2)N1Cc1ccccc1 (stereo partly drawn) | 44.1% (inactive) |
| COc1cc(/C=C2\CN(C)C/C(=C\c3cc(CN4CCCC4)c(O)c(OC)c3)C2=O)cc(CN2CCCC2)c1O | 85.6% (inactive) |
| COc1cc(/C=C2\CN(S(=O)(=O)c3ccccc3)C/C(=C\c3cc(CN4CCCC4)c(O)c(OC)c3)C2=O)cc(CN2CCCC2)c1O | 19.9% (inactive) |
| COc1ccc(-c2nc(N3CCN(C(=O)C4CCCCC4)CC3)c3c4c(sc3n2)CCCC4)cc1 | -36.3% (active) |
| Nc1cccc(Nc2cc(S(=O)(=O)O)c(N)c3c2C(=O)c2ccccc2C3=O)c1 | 102% (inactive) |
| CCCCNc1nc(NC(C)(C)C)nc(NC(C)(C)C)n1 | 56.3% (inactive) |
| COc1ccc(OC)c(NC(=O)/C(C#N)=C/c2ccco2)c1 | 93.8% (inactive) |
| O=c1oc2ccc(Br)cc2c(=O)n1-c1ccc(Cl)cc1F | 8.23% (active) |
| COc1ccc(C2=NN(/C=C3\SC(=O)NC3=Nc3ccc(F)cc3)C(c3ccc(F)cc3)C2)cc1 (stereo not drawn) | 92% (inactive) |
| Nc1no[n+]([O-])c1-c1nnc2c(n1)-c1ccccc1C2=O | 98.1% (inactive) |
| C=CCN1C(=O)/C(=c2\sc3n(c2=O)NC2C(N=3)N(CC)C(=O)N2CC)c2ccccc21 (stereo not drawn) | 42.5% (inactive) |
| O=C1/C(=C/c2ccc(O)cc2)COc2ccc(O)cc21 | 107% (inactive) |
| COc1cc(/C=C/C(=O)c2c(C)nc3ccccc3c2/C=C/c2ccccc2)cc(OC)c1OC | 8.71% (active) |
| O=c1oc2ccc(F)cc2c(=O)n1-c1ccc(Cl)cc1F | 3.43% (active) |
| CC1(C)CC2(C)OC2C2(C1)N=NC(=Nc1ccccc1)O2 (stereo not drawn) | 54.1% (inactive) |
| CCN1C(=O)N(CC)C2Nn3c(s/c(=C4\C(=O)N(C(C)C)c5ccccc54)c3=O)=NC21 (stereo not drawn) | 30.4% (inactive) |
| O=c1c(-c2nc3ccccc3[nH]2)cc2ccccc2n1Cc1cn(Cc2ccc(F)cc2)nn1 | 11.4% (inactive) |

The compounds below were run on 786-0 renal in the same assay as above. Conditions: 10 µM unless noted.

| Structure (SMILES) | growth |
| --- | --- |
| O=NN(Cc1cccnc1)C(=O)NC1CCCCC1 | 108% (inactive) |
| FC(F)(F)c1cccc(CNC2CCN(CCc3ccccc3)CC2)c1 | 78.6% (inactive) |
| COc1ccc(CCN2C(=O)/C(=C/c3ccc(C4Oc5ccccc5C5CC(c6cccc(OC)c6)=NN54)cc3)SC2=S)cc1 (stereo not drawn) | 105% (inactive) |
| COc1cc(-c2c3c(cn2S(=O)(=O)c2ccccc2)-c2nc(N)sc2CC3)cc(OC)c1OC | 43.4% (inactive) |
| CCC1=C[C@@H]2CN(C1)Cc1c([nH]c3ccccc13)[C@@](C(=O)OC)(c1cc3c(cc1OC)N(C)[C@H]1[C@@](O)(C(=O)OC)[C@H](OC(C)=O)[C@]4(CC)[C@@H]5C[C@@H]5CN5CC[C@]31[C@@H]54)C2 | 11.2% (inactive) |
| O=C(O)CCCN1C(=O)C2C3CCC(C3)C2C1=O (stereo not drawn) | 106% (inactive) |
| CCOC(=O)CSc1c(-c2ccccc2)c2cc(Cl)ccc2[nH]c1=O | 97.1% (inactive) |
| COc1ccc(C2C3=C(COC3=O)N(CCO)c3cc4c(cc32)CCC4)cc1 (stereo not drawn) | 54.8% (inactive) |
| Cc1c(C(=O)OCCO)cc(-c2ccc(Cl)cc2)n1-c1ccc(Cl)cc1Cl | 94.1% (inactive) |
| NC1C(N)C(N)C1N (stereo not drawn) | 105% (inactive) |
| Oc1[nH]c2ccccc2c1N=Nc1nnc2n1N=C(c1ccccc1)CS2 | 82% (inactive) |
| O=NN(C(=O)NC1CCC(C(=O)O)CC1)C1CCC(C(=O)O)CC1 (stereo not drawn) | 107% (inactive) |
| Nc1ccc(-c2nn3c(CCC(=O)c4nc5ncccc5[nH]4)nnc3s2)c(O)c1 | 99.2% (inactive) |
| CCOc1ccc2c(c1)CN(Cc1ccc(Cl)cc1)CO2 | 6.53% (active) |
| CCN(CC)CCCNc1ccnc2cc3ccccc3cc12 | 66.8% (inactive) |
| Cc1ccc2cccc(Oc3ccc(Nc4ncnc5onc(-c6ccccc6)c45)cc3)c2n1 | 101% (inactive) |
| CCCc1c(C)c2sc(=O)[nH]c2[nH]c1=O | 109% (inactive) |
| CC(C)[C@H](NC(=O)Cn1cc(C(=O)O)nn1)C(=O)O | 104% (inactive) |
| CC1CCCCN1CCCNC(=O)c1ccc2c(c1)sc1nc(-c3ccc(F)cc3)cn12 (stereo not drawn) | 78.8% (inactive) |
| CN(C)c1ccc(/C=C/c2ccnc3c(O)cccc23)cc1 | -10.5% (active) |

| Structure (SMILES) | growth |
| --- | --- |
| NC(=O)CSc1nc(-c2ccc(F)cc2)cc(-c2ccco2)n1 | 105% (inactive) |
| Clc1ccc(COc2ccc(Nc3ncnc4onc(-c5ccccc5)c34)cc2)cc1 | 90.7% (inactive) |
| O=S1(=O)N(Cc2ccccc2)[C@@H](Cc2ccccc2)C2O[C@H]2[C@H](Cc2ccccc2)N1Cc1ccccc1 (stereo partly drawn) | 40.6% (inactive) |
| COc1cc(/C=C2\CN(C)C/C(=C\c3cc(CN4CCCC4)c(O)c(OC)c3)C2=O)cc(CN2CCCC2)c1O | 72.2% (inactive) |
| COc1cc(/C=C2\CN(S(=O)(=O)c3ccccc3)C/C(=C\c3cc(CN4CCCC4)c(O)c(OC)c3)C2=O)cc(CN2CCCC2)c1O | 4.02% (active) |
| COc1ccc(-c2nc(N3CCN(C(=O)C4CCCCC4)CC3)c3c4c(sc3n2)CCCC4)cc1 | -78.4% (active) |
| Nc1cccc(Nc2cc(S(=O)(=O)O)c(N)c3c2C(=O)c2ccccc2C3=O)c1 | 111% (inactive) |
| CCCCNc1nc(NC(C)(C)C)nc(NC(C)(C)C)n1 | 48.2% (inactive) |
| COc1ccc(OC)c(NC(=O)/C(C#N)=C/c2ccco2)c1 | 100% (inactive) |
| O=c1oc2ccc(Br)cc2c(=O)n1-c1ccc(Cl)cc1F | -1.15% (active) |
| COc1ccc(C2=NN(/C=C3\SC(=O)NC3=Nc3ccc(F)cc3)C(c3ccc(F)cc3)C2)cc1 (stereo not drawn) | 92.7% (inactive) |
| Nc1no[n+]([O-])c1-c1nnc2c(n1)-c1ccccc1C2=O | 97.2% (inactive) |
| C=CCN1C(=O)/C(=c2\sc3n(c2=O)NC2C(N=3)N(CC)C(=O)N2CC)c2ccccc21 (stereo not drawn) | 57.5% (inactive) |
| O=C1/C(=C/c2ccc(O)cc2)COc2ccc(O)cc21 | 109% (inactive) |
| COc1cc(/C=C/C(=O)c2c(C)nc3ccccc3c2/C=C/c2ccccc2)cc(OC)c1OC | 18.2% (inactive) |
| O=c1oc2ccc(F)cc2c(=O)n1-c1ccc(Cl)cc1F | 1.85% (active) |
| CC1(C)CC2(C)OC2C2(C1)N=NC(=Nc1ccccc1)O2 (stereo not drawn) | 36.3% (inactive) |
| CCN1C(=O)N(CC)C2Nn3c(s/c(=C4\C(=O)N(C(C)C)c5ccccc54)c3=O)=NC21 (stereo not drawn) | 49.1% (inactive) |
| O=c1c(-c2nc3ccccc3[nH]2)cc2ccccc2n1Cc1cn(Cc2ccc(F)cc2)nn1 | -23.2% (active) |
